From PubChem BioAssay AID1224858 (National Center for Advancing Translational Sciences (NCATS), 2016)
Results filed as inconclusive are left out. A number with no mark means an inactive call. Calls of active or inactive are those of the source. Calls follow the shape of the dose curve; as a rule, active = well fitted inhibition curve with a large enough effect; inconclusive = small, poorly fitted or top-dose-only effect; inactive = no such curve, though single readings can be large or run the other way.

experiment: Confirmation assay for measurement of the activity of small molecule inhibitors on Zika virus induced Caspase-3 activity in human astrocytes; details: ZIKV-induced caspase-3/7 luminescence, 6 h; series mostly up to 46.1 µM; activity, negative = inhibition: at the top concentration
Text: National Center for Advancing Translational Sciences [NCATS] Johns Hopkins University School of Medicine Florida State University Assay Overview: Increase in the Caspase-3 activity indicates an activation of apoptosis cell death pathway caused by Zika virus infection in certain types of neuronal cells including human neural progenitor cells (hNPCs), astrocytes, and astrocytoma cell line (SNB-19). This cell-based caspase-3 activity assay measures the increased caspase-3 activity in the human astrocytes after a 6-hour Zika virus infection with a luminescence readout. A decrease in the luminescence signal in this assay by small molecule treatment indicates an inhibitory effect of that small molecule on the Zika virus induced caspase-3 activity that may correlate with its effect on reduction of Zika virus caused cell death.
Assay Protocol Summary: The medium for astrocytes contains AM basal medium (ScienCell, Cat.# 1801), AGS (ScienCell, Cat.# 1801), 10% FBS, and 1% Pen/Strep. A Caspase-Glo 3/7 assay kit (catalog number G8092; Promega, Madison, WI) was used to detect caspase-3 activity induced by Zika virus infection in human cells. The reagent mixture was reconstituted as described in the protocol from the manufacturer. Polystyrene tissue culture treated and PDL coated white plates were obtained from Greiner Bio-One (Monroe, NC). Cells were seeded in 384- or 1536-well assay plates and cultured at 37 C with 5% CO2 for 16 to 20 hours. The typical cell seeding density in the 1536-well plate assay is 350 cells/well in 3 ul medium for astrocytes in tissue culture treated plates. Compounds were added to cells and incubated for one hour before addition of ZIKV solution to cells (2 FFU/cell). After incubation at 37 C with 5% CO2 for 6 hours, the reagent mixture of Caspase-Glo 3/7 assay kit was added to each well, followed by incubation at room temperature for 30 minutes. The luminescence intensity of the assay plates was measured using a ViewLux plate reader (PerkinElmer). Data were normalized by using the cell-containing wells without ZIKV as a negative control (0% induction of caspase 3/7 activity) and wells containing ZIKV infected cells (Caspase-3 activity induced) as a positive control (100% induction of caspase 3 activity). The percentage inhibitions of the increased Caspase-3 activity by small molecule inhibitors were then calculated.

Structure (SMILES)	Potency	activity, negative = inhibition [%]
O=c1c2ccccc2[se]n1-c1ccccc1	7.74 µM (active)	–
O=C(Nc1ccc(Br)cc1)c1cc(Br)cc(Br)c1O	6.15 µM (active)	–
CC(O)CN1CCN(CC(=O)[O-])CCN(CC(=O)[O-])CCN(CC(=O)[O-])CC1.[Gd+3] (stereo not drawn)	–	16.8
O=S(=O)(CC1CS1)c1ccc(Oc2ccccc2)cc1 (stereo not drawn)	–	-16.3
O=C1C=CC[C@@H]2[C@H]3CCCN4CCC[C@@H](CN12)[C@@H]34	–	6.06
Oc1ccc([C@H]2CNCc3c2ccc(O)c3O)cc1O	–	-21.6
COC1(CS(=O)c2ccccc2)CCN(CCc2c[nH]c3ccc(F)cc23)CC1 (stereo not drawn)	–	21.6
COP(=S)(OC)SCN1C(=O)c2ccccc2C1=O	–	11.5
CC(C)N[C@@H]1CCn2c(=O)[nH]c3cccc(c32)[C@@H]1O	–	-6.93
CC(C)[N+](C)(CCC(C(N)=O)(c1ccccc1)c1ccccc1)C(C)C	–	3.8
CC(C)[C@H]1C(=O)N[C@H](CO)Cc2c[nH]c3cccc(c23)N1C	–	-6.86
O=C1CCC[C@@H]2[C@H]3CCCN4CCC[C@@H](CN12)[C@@H]34	–	-2.18
Cc1ccc([N+](=O)[O-])[c]2c1[O][Hg]2	7.74 µM (active)	–
